The record followed here is ChEMBL document CHEMBL4513216, “Probing the Open Global Health Chemical Diversity Library for Multistage-Active Starting Points for Next-Generation Antimalarials” (ACS Infect Dis, 2020).

Molecules are shown by their SMILES. The campaign covered roughly 69,000 compounds. About 8,600 (12%) showed an effect of 50% or more. This is one part of a sample in which strong results are shown more often than they occur.

The experiment deals with Plasmodium berghei. The experiment in a line: Screen against P. berghei liver stage (PbLuc), transformed with Luciferase, at 10uM. It is filed as functional, HepG2. The conditions noted are these: tested at 10 uM.
Turning to `CC(=O)N1CCC(Cc2cncc(-c3c(C)n[nH]c3C)n2)C1` (stereo not drawn), the INHIBITION worked out at 28%.

As to `Cn1ccc(C(=O)NC2CCN(c3ncccn3)CC2)cc1=O`, the INHIBITION was 18.4%.

On to `Cc1nc(C)n(C2CCCN(C(=O)c3cscn3)C2)n1` (stereo not drawn), for which the INHIBITION is reported as 60.2%.

For `Cc1occc1C(=O)N1CCCC1c1ccc(C(=O)N2CCOCC2)s1` (stereo not drawn), the INHIBITION is on record as -60.2%.

`CN1CCN(C(=O)C2CCN(c3cccnn3)CC2)CC1`: the INHIBITION was -9.32%.

For the compound `COc1cc(-c2n[nH]c(CO)n2)cc(OC)c1OC`, the INHIBITION is 17.1%.

As to `Cc1ccc(N2CC3(COCCN(Cc4ccncc4)C3)OCC2=O)s1` (stereo not drawn), the INHIBITION was -36%.

Consider `Cc1ocnc1C(=O)N1CCC2(CC1)c1nc[nH]c1CCN2CC(C)C`, for which the INHIBITION is on record as 47.4%.

As for `Cc1nc(C)n(CC2CN(CCOc3ccc(C#N)cc3)CCO2)n1` (stereo not drawn), the INHIBITION is listed as 42%.

Take `CCc1csc(C2CCCN(C(=O)c3ccncc3)C2)n1` (stereo not drawn): the INHIBITION is 6.1%.

On to `O=C(C1CCOCC1)N1CCO[C@H]2[C@H](Oc3cccnc3)CC[C@@H]21`, for which the INHIBITION is 10%.

Turning to `O=C(Cc1ccccn1)N1CCc2c(O)nc(-c3cnccn3)nc2C1`, the INHIBITION is 52%.

Turning to `CCN1C(=O)C[C@@H]2[C@@H]1CCN2S(=O)(=O)Cc1ccc(C)cc1`, the INHIBITION is reported as -17.1%.

`CC1CCN(CCCNC(=O)C2CCCCC2)CC1`: the INHIBITION is reported as -32.3%.

In the case of `Cc1nnn2c1COCC(CNC(=O)c1ccc[nH]1)C2` (stereo not drawn), the INHIBITION is 26.5%.

On to `COc1ccc2ccccc2c1CNCC1CCS(=O)(=O)C1` (stereo not drawn), for which the INHIBITION stood at 46.4%.

With `CCc1nc(C2CCCN2C(=O)CCc2nc(C3CC3)no2)no1` (stereo not drawn), the INHIBITION worked out at -9.19%.

Take `CCn1c(C2CCNCC2)nn(CCn2cncn2)c1=O`: the INHIBITION is 32%.

Regarding `CCOC(=O)N1CCN(c2nc(N)c3ccccc3n2)CC1`, the INHIBITION is given as -90.8%.

Take `CCCc1nc(NCc2c(C)nn(CCC)c2C)c2cnn(C)c2n1`: the INHIBITION was determined as 66.6%.

With `Cc1ccc2nc(CN3CCN(C4CCCCC4)C(=O)C3)cc(O)c2c1`, the INHIBITION is given as -46.2%.

Take `Cc1cc(-c2nnn(CCNS(C)(=O)=O)n2)ccc1F`: the INHIBITION is on record as 31.8%.

On to `Cc1cc(C)c2ncc(C#N)c(NC3CCN(CC(N)=O)CC3)c2c1`, for which the INHIBITION turned out to be -5.705%.

Turning to `Cc1nc(N2CCCC(OCc3ccccn3)C2)c2c(C)noc2n1` (stereo not drawn), the INHIBITION amounted to -4.21%.

Turning to `COc1cc(Oc2ccc(C(N)=O)cn2)ccc1CN1CCCC1`, the INHIBITION is -0.27%.

On to `CN(C)Cc1ccnc(C2CCCN2Cc2cc3ccccc3s2)n1` (stereo not drawn), for which the INHIBITION was 19.6%.

On to `Cc1nnc(C(C)N2CCN(Cc3ccc(C(F)(F)F)cc3)CC2)o1` (stereo not drawn), for which the INHIBITION is listed as -43.5%.

In the case of `COc1ccccc1C1(CNc2nnc(C)c(C)c2C#N)CCOCC1`, the INHIBITION turned out to be -10.2%.

On to `Cc1ccc(CNC(c2cccc(F)c2)c2nccn2C)o1` (stereo not drawn), for which the INHIBITION was 24.2%.

As to `CCCc1noc(C(C)N2CC(n3cccn3)C2)n1` (stereo not drawn), the INHIBITION is 8.77%.

Take `COC(=O)NCC(=O)N1CCCC(c2ncc[nH]2)C1` (stereo not drawn): the INHIBITION was determined as 15.2%.

With `Cn1c(C(N)=O)cc2c1CN(C(=O)C1CC(=O)N(C(C)(C)C)C1)CC2` (stereo not drawn), the INHIBITION is reported as 48%.

For the compound `Cc1nn(C)cc1NC(=O)CN1CCC(Oc2cnccn2)CC1`, the INHIBITION is recorded as -2.09%.

`O=C(O)[C@@H]1CCN(C(=O)c2cscn2)[C@@H]1c1ccc(F)cc1`: the INHIBITION is -35.5%.

As for `NC(=O)c1cc2c(nc1Oc1ccc(CN3CCCC3)cc1F)CCC2`, the INHIBITION turned out to be 67%.

As to `CCc1cnc(N)nc1NCc1ccc(OC)c(OC)c1`, the INHIBITION is 44%.

Regarding `O=C1NC2(CCN(Cc3ccsc3)CC2)CC1c1ccncc1` (stereo not drawn), the INHIBITION turned out to be 12.6%.

Take `O=C(Cn1ccnc1)N1CC[C@H](Oc2cccc(F)c2)[C@@H](O)CC1`: the INHIBITION is recorded as 13.85%.

For `CN1CCC(Oc2ccc(NC(=O)c3cccc(Cl)c3)cc2)CC1`, the INHIBITION is 65.1%.

For `Cc1nn(C)c2ncnc(N(C)CC3CCN(CC(C)C)C3)c12` (stereo not drawn), the INHIBITION stood at 36.3%.

For the compound `CN(C)C(C(=O)NC1(CO)CCCC1)c1ccc(F)cc1` (stereo not drawn), the INHIBITION was determined as 31.3%.

On to `CC(NCCN1CCC(N(C)C)CC1)c1ccc(Cl)s1` (stereo not drawn), for which the INHIBITION is 27.7%.

Regarding `CCc1nnsc1C(=O)N1CCCN(Cc2ccc(C)cc2)CC1`, the INHIBITION worked out at 29.4%.

For `Cc1nc(-c2ccsc2)ccc1C(=O)NCCN1CCOCC1`, the INHIBITION is given as 48.1%.

With `O=C([C@@H]1CCCO1)N1CCn2c(Cn3cccn3)cnc2C1`, the INHIBITION is listed as 28.7%.

Take `O=C(NCC1CC2(CO1)CN(c1ncccn1)C2)C1CCC1` (stereo not drawn): the INHIBITION came out at 27.6%.

With `CC(C)c1csc(C2CCCN(C(=O)c3ccc(=O)n(C)c3)C2)n1` (stereo not drawn), the INHIBITION was 52.6%.

On to `Cc1cccc(C(=O)N2C[C@@H]3C(CC(=O)Nc4cccnc4)[C@@H]3C2)n1` (stereo partly drawn), for which the INHIBITION amounted to 30.9%.

As to `Cn1nccc1-c1ccc2nc(C3CCN(CC4CC4)CC3)nn2c1`, the INHIBITION is listed as 38.2%.

Take `Cc1cccc(CN(Cc2ccc(C)o2)C2CC(C)(C)NC(C)(C)C2)n1`: the INHIBITION turned out to be 53.5%.

Regarding `COc1ncccc1CNCc1c(C(C)C)nn(C)c1Cl`, the INHIBITION worked out at 21.7%.

Consider `CCCc1nnc(N2C[C@@H](C)[C@@](C)(O)C2)s1`, for which the INHIBITION is 9.96%.

As for `COc1ccccc1C(O)CNc1c(C#N)c(=O)n(C)c(=O)n1C` (stereo not drawn), the INHIBITION was found to be 46.2%.

As for `COc1cc(C)ccc1C(=O)N1C[C@@H](CN(C)CCO)[C@@H](CO)C1`, the INHIBITION came to -1.38%.

As to `CCn1nnc2c1C(COCCN(C)C)CN(Cc1ccco1)C2` (stereo not drawn), the INHIBITION turned out to be 62.3%.

For `Cc1ccc(CC2CCCN2CC(=O)NCc2ccccn2)cc1` (stereo not drawn), the INHIBITION is reported as 28.4%.

As to `CC(=O)N1CC(=O)N(c2cnn(C)c2)CC12CCN(Cc1ccco1)C2` (stereo not drawn), the INHIBITION came out at 29.7%.

Take `COc1ccc2c(ccn2CCC(=O)Nc2n[nH]c(CC(C)C)n2)c1`: the INHIBITION was 46.7%.

Take `CCCOC(=O)N1CCCC(c2nnc(CN3CCOCC3)n2C)C1` (stereo not drawn): the INHIBITION was 31.2%.

As to `COCC(=O)N1CCCn2c(CN3CCCC3)nnc2C1`, the INHIBITION is 56.6%.

Take `COc1cccc2c1OCC(NC(=O)NCCc1ccccn1)C2` (stereo not drawn): the INHIBITION turned out to be 59.1%.

As to `COc1cc(NC2CCCN(c3ncccn3)C2)cc(OC)c1` (stereo not drawn), the INHIBITION came out at 23.1%.

As to `O=C(Nc1cccnc1)NC1(c2cccc(F)c2)CC1`, the INHIBITION is -2.39%.

`COc1ccc(C2CC(=O)Oc3cc(C)[nH]c(=O)c32)cc1O` (stereo not drawn): the INHIBITION is listed as 15.4%.

On to `Cc1ccc(S(=O)(=O)NC(=O)CCc2ccco2)cc1N(C)C`, for which the INHIBITION was -18.9%.

Consider `O=c1ccncn1Cc1csc(C2CC2)n1`, for which the INHIBITION is reported as 57.5%.

Regarding `CC1=Nc2c(c(=O)[nH]n2C(C)C)C(c2ccccc2)S1` (stereo not drawn), the INHIBITION was determined as 7.11%.

Take `Cc1ccc(C)c(S(=O)(=O)NC(=O)c2cccc3c2OCCO3)c1`: the INHIBITION is on record as 68.8%.

For the compound `COc1cc(CNC(=O)CNc2cc(Cl)ccc2OC)ccn1`, the INHIBITION was determined as 14.4%.

Take `COc1ccccc1CN(Cc1cccnc1)Cc1c[nH]c(C)n1`: the INHIBITION was found to be 12%.

On to `Cc1nn(C(C)C)c(C)c1NC(=O)c1ccncc1`, for which the INHIBITION was found to be 26.8%.

Turning to `Cc1ccc(C(C(=O)N(C)CCc2cn[nH]c2)N(C)C)cc1` (stereo not drawn), the INHIBITION is 51.1%.

For the compound `CC(=O)N(Cc1noc(C)n1)C1CCN(Cc2ncc(C(C)C)o2)C1` (stereo not drawn), the INHIBITION is listed as 11.6%.
